Most compounds without a hit are left out; they make up all but 2.2% or so of the library.
TDP43 rescue: inhibitors of TDP-43 toxicity in yeast; TDP-43 expressing yeast growth rescue, BacTiter-Glo, 24 h; Potency, µM (top dose mostly 46.1 µM), for inactives: at the top dose growth rescue (activation), usual class: activators; hit rate 1.8% among 410,000; AID 652104; further: % of control where 0% means no effect; nearly all actives have a fitted effect of over 50% in size
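Yeast expressing TDP-43 (pregrown in raffinose, seeded at OD600=0.02 in galactose medium) exposed to compounds 24 hr at 30 deg C. Growth read by BacTiter-Glo luminescence; rescue of toxicity appears as increased signal.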
Mito fusion act: blocks mitochondrial division or promotes mitochondrial fusion; S. cerevisiae fusion-defective mutant growth rescue, CellTiterGlo 48 h; Potency, µM (highest dose often 46.1 µM), for inactives: at the top dose growth rescue (activation), hits mostly activators; hit rate 0.23% among 320,000; AID 485298; further: % of control where 0% means no effect; nearly all actives have a fitted effect of over 45% in size
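Read-out: ATP-based luminescence (CellTiterGlo, 10 min ambient) reporting growth of fusion-defective ts yeast after 48 hours at 37C on glycerol/ethanol YPEG medium in the presence of compound.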
Abeta rescue: compounds reversing amyloid beta toxicity in yeast; yeast expressing A-beta42, growth rescue, OD600, 48 h; response scale: 0% DMSO, 100% iron-clioquinol control; Potency, µM (top dose mostly 46.1 µM), actives largely listed as activators; hit rate 0.063% among 410,000; AID 1347071; further: nearly all actives have a fitted effect of over 55% in size
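Growth rescue measured by 600 nm absorbance after 48 h yeast culture at 30 C with compound. Values normalized between DMSO and an equimolar ferric chloride plus clioquinol control.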
aSyn yeast inh: rescues yeast growth from alpha-synuclein toxicity; Yeast expressing alpha-synuclein, growth rescue, BacTiter-Glo, 24 h; Potency, µM (titrated, usually from 46.1 µM), inactives show at the top dose growth rescue (activation), actives largely listed as activators; hit rate 0.14% among 370,000; AID 652106; further: % of control where 0% means no effect; nearly all actives have a fitted effect of over 65% in size
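Screening used galactose-induced yeast with toxic alpha-synuclein levels, exposed to compound for 24 hr at 30 deg C. Cell growth, read with BacTiter-Glo luminescence, gave the measured signal.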
FUS yeast rescue: FUS proteinopathy suppression in yeast; hit rate 0.24% among 390,000; S. cerevisiae FUS-expressing, growth rescue, OD600, 24 h; AID 1347120; Potency, µM (titrated, usually from 76.6 µM), actives largely listed as activators;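 further: plate controls were DMSO vehicle for no effect and reference control for full effect; nearly all actives have a fitted effect of over 55% in size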
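Quantitative HTS measuring growth restoration of FUS-toxic yeast. Galactose-induced cells (OD 0.005) were exposed 24hr at 30C to compounds at several concentrations, then absorbance at 600 nm was recorded.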
Numbers without * were called inactive; i = inactive; u = inconclusive; x = not tested or not shown; ! = a repeat was not active; [ ] = remark or other dose. The call rests on the fitted dose curve; in most records, active means well fitted curve in the direction sought with a large enough effect; inconclusive means small, poorly fitted or top-dose-only effect, or another doubt; inactive means no such curve, though single readings can be large; an effect the other way counts as inactive or inconclusive. Potency means the concentration at half of the fitted maximal effect.

SMILES	TDP43 rescue	Mito fusion act	Abeta rescue	aSyn yeast inh	FUS yeast rescue
CN1C(=O)[C@@](O)(c2cn(C)c3ccccc23)c2ccccc21	3.0%	x	i	-1.0%	i
CC(=O)c1cccc(NC(=O)C2CCN(c3nnc(-n4cccc4)s3)CC2)c1	3.6%	x	i	2.1%	i
CCOc1ccc(OCCC(=O)OCC(=O)Nc2ccc(N3CCOCC3)cc2)cc1	0.0%	-0.7%	i	5.0%	i
CCOC(=O)Cc1csc(NC(=O)COc2ccc(C)cc2)n1	11.2µM*	-4.9%	u	-9.6%	i
COc1ccccc1CNC(=O)NCCCN1CCN(c2ccc(F)cc2)CC1	x	x	x	x	i
CCN(CCCNC(=O)CN1N=C(c2ccccc2)CCC1=O)c1ccccc1	7.1%	x	i	x	i
COc1ccc(C)cc1NS(=O)(=O)c1cc(Br)cc2c1N(C(C)=O)C(C)C2 (stereo not drawn)	0.4%	x	i	x	i
Cc1ccc(NC(=O)COc2ccccc2)cc1Cl	u	2.3%	i	-5.8%	i
COc1ccc(C2CC(c3cccs3)=NN2C(=O)c2ccc(Br)o2)cc1 (stereo not drawn)	-10.4%	17.8µM*	i	17.0%	i
CCOc1ccc(CCNC(=O)Cc2ccc(NC(=O)N3CCSc4ncccc43)cc2)cc1	1.7%	x	i	x	i
CCOc1ccc(NC(=O)N2CCOc3ccccc32)cc1	11.2µM*	x	i	x	i
CC1CCc2c(C(=O)NCCN3CCOCC3)csc2C1 (stereo not drawn)	-19.8%	-1.6%	i	-6.1%	i
Cc1ccc(S(=O)(=O)NCc2c(Cl)cccc2Oc2ccccc2)cc1	20µM*	1.7%	i	5.6%	i
O=C(N/N=C/c1cc([N+](=O)[O-])ccc1O)C1CCCCC1	9.9%	3.0%	i	3.98µM*	i
CCCc1cc(-c2nc(N)ncc2-c2csc(C)n2)c(O)cc1OC	12.6µM*	4.8%	i	1.3%	i
CCOC(=O)[C@H]1[C@H]2COc3ccc(Cl)cc3[C@@H]2N2C(=O)c3cc(Cl)ccc3NC(=O)[C@@]12C	7.8%	u	3.55µM*	-4.7%	i
CC(C)c1nc2sc3c(=O)[nH]cnc3c2c2c1CCC2	22.3%	11.9%	i	1.7%	i
Cc1cc(=O)[nH]c2nnc(SCc3ccc(Cl)c(Cl)c3)n12	-3.2%	x	i	x	i
Cc1cc(C)c([N+](=O)[O-])cc1-c1ccc(/C=N/c2c(-c3ccco3)nc3ccccn23)o1	14.1µM*	-2.4%	i	4.1%	i
Cc1cc(C(=O)COc2ccccc2C#N)c(C)n1C1CC1	4.5%	10.4%	i	12.7%	i
CC(=O)N1CCc2nc3sc(C(=O)c4ccc(F)cc4)c(N)c3c(C(F)(F)F)c2C1	28.2µM*	x	i	x	i
CCN(CC)C(=O)N1CCN(/[N+]([O-])=N/Oc2ccc([N+](=O)[O-])cc2[N+](=O)[O-])CC1	x	x	x	-58.5%	x
COc1ccc(/C=N/NC(=O)c2ccoc2C)cc1OC	-12.6%	-2.4%	i	-12.2%	i
CC(C)c1nc2sc3c(=S)nc[nH]c3c2c2c1CCC2	15.8µM*	7.3%	i	2.6%	i
O=C(Nc1ccccc1Cc1ccccc1)c1ccccc1F	u	u	2.51µM*	-4.2%	i
SMILES	TDP43 rescue	Mito fusion act	Abeta rescue	aSyn yeast inh	FUS yeast rescue
COCCNc1nc(NCc2cccc(Cl)c2)c2cnn(C)c2n1	11.7%	x	i	x	i
Cc1cc(-c2ccccc2)nc(Oc2ccc(C(C)(C)C)cc2)c1S(C)(=O)=O	-4.7%	8.91µM*	i	2.6%	i
CCc1nnc(NC(=O)c2nc(S(=O)(=O)Cc3ccccc3)ncc2Cl)s1	20.1%	-8.6%	i	6.6%	i
O=C(Nc1nc2c(s1)CCCC2)Oc1ccccc1	1.2%	-9.2%	i	0.6%	i
Nc1ncnc2oc(-c3ccco3)c(-c3ccco3)c12	-17.1%	10.9%	i	12.6µM*	i
Cc1[nH]nc(N=CC2=C(O)CC(C)(C)CC2=O)c1-c1ccc(Cl)cc1	15.8µM*!	-0.4%	i	u	i
COc1cccc(C(C)NC(=S)NCc2ccc(Cl)cc2)c1 (stereo not drawn)	9.6%	9.5%	i	-0.7%	i
Cc1nc(Cl)sc1C(=O)Nc1cccc(C(F)(F)F)c1	6.1%	x	i	0.1%	i
COc1ccc(OCCn2c(N)nc3ccccc32)cc1	u	-5.6%	i	-1.0%	i
CCOc1ccccc1CNC(=O)c1nc(-c2ccc(Cl)cc2)n2c1CCCCC2	19.7%	x	i	x	u
CCCN1CNc2c(c(=O)[nH]c(=S)n2CCc2cc(Cl)cc(Cl)c2)C1	x	x	x	-0.5%	x
CCCCSc1nnc2c(n1)OC(c1ccc(Br)s1)Nc1ccccc1-2 (stereo not drawn)	0.7%	x	i	x	i
Cc1onc(-c2ccccc2)c1C(=O)OCC(=O)c1ccc(F)cc1	20µM*	x	i	0.3%	i
Cc1cc2occ(CC(=O)NCc3cccs3)c2cc1C(C)C	-20.9%	15.8µM*	i	19.7%	x
COc1cccc([C@@H]2CC=C(C(=O)O)[C@H](c3ccc(Br)cc3)N2S(=O)(=O)c2ccc(C)cc2)c1	35.5µM*	x	i	-0.9%	i
COc1cc2c(NC3CCN(C)CC3)nc(N3CCCN(C)CC3)nc2cc1OCCCCCCN(C)C	x	x	x	0.4%	x
CCCc1cc(=O)oc2cc(OCc3ccc(C(=O)O)cc3)ccc12	2.51µM*	-105.7%	i	2.8%	i
COc1ccc(-c2cccc(NS(=O)(=O)c3cc(C)c(Cl)cc3C)c2)nn1	17.8µM*	x	i	x	u
Cc1cc(C)c(C)c(C(=O)c2ccccc2C(=O)O)c1C	-6.1%	0.5%	i	u	i
CN1C(c2ccccc2)=NO[C@]1(C)c1ccccc1	7.3%	x	i	-2.5%	i
O=C(O)CSc1nnc(CSc2nc3ccccc3s2)n1-c1ccccc1	x	-5.9%	i	-0.3%	i
COc1ccc(S(=O)(=O)N2CCC3(CC2)CC(=O)c2ccccc2O3)cc1	13.1%	6.5%	i	-1.5%	i
Cn1nc(-c2ccccc2)c(C(=O)Nc2ccc(C(F)(F)F)cc2)c1Cl	-2.2%	0.1%	i	-6.8%	i
O=C(Nc1ccccc1C(F)(F)F)N1CCC2(CC1)Oc1ccccc1C(=O)N2Cc1ccccc1F	7.4%	x	i	x	i
CCCCOC(=O)c1ccc(NC(=O)c2c(Cl)ccc(Cl)c2OC)cc1	-4.5%	15.8µM*	i	-16.1%	i
COc1ccc2c(c1)c(=O)oc1cc(OCC(=O)N3CCC(C)CC3)ccc12	u	-1.3%	i	13.9%	i

Bioassay records: PubChem BioAssay, National Center for Advancing Translational Sciences (NCATS)
